Results on 18 compounds are retold here after PubChem BioAssay (NCATS).

Experiment in all cases: Primary qHTS to identify gynecologic anti-cancer compounds using libraries of approved drugs and bioactive compounds (AID 1345084); note: nearly all actives have a fitted effect of over 55% in size
A general note: In qHTS, concentration-response curves come from the screen itself.

One assay relates to CAOV3. As to conditions: Gynecologic cancer cell panel viability, ATPlite luminescence, 48 h; series mostly up to 57.5 µM. In short, it runs like this: (§1)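 Five-concentration response, 48 h; readout is ATP-driven luciferase luminescence.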
A further assay concerns CASKI. As to conditions: Gynecologic cancer cell panel viability, ATPlite luminescence, 48 h; series mostly up to 57.5 µM. The essentials:
as §1
For orientation: ATP-based viability assays read luminescence as a measure of living cells.

The test system of the next assay is Es-2. As to conditions: Gynecologic cancer cell panel viability, ATPlite luminescence, 48 h; series mostly up to 57.5 µM. In short, it runs like this: as §1
The subject of another assay is HeLa. As to conditions: Gynecologic cancer cell panel viability, ATPlite luminescence, 48 h; series mostly up to 57.5 µM. The essentials:
as §1

A further assay concerns Hek293T. As to conditions: Gynecologic cancer cell panel viability, ATPlite luminescence, 48 h, control line for the selectivity index; series mostly up to 57.5 µM. The essentials:
as §1

For the next assay, the system named is JEG-3. As to conditions: Gynecologic cancer cell panel viability, ATPlite luminescence, 48 h; series mostly up to 57.5 µM. The essentials:
as §1

In the next assay the test system is OV90. As to conditions: Gynecologic cancer cell panel viability, ATPlite luminescence, 48 h; series mostly up to 57.5 µM. In short, it runs like this: as §1
The subject of a further assay is PA-1. As to conditions: Gynecologic cancer cell panel viability, ATPlite luminescence, 48 h; series mostly up to 57.5 µM. The essentials:
as §1

Another assay deals with SKOV3. As to conditions: Gynecologic cancer cell panel viability, ATPlite luminescence, 48 h; series mostly up to 57.5 µM. The essentials: as §1
The next assay relates to Tov-21-G. As to conditions: Gynecologic cancer cell panel viability, ATPlite luminescence, 48 h; series mostly up to 57.5 µM. In short, it runs like this: as §1

Molecules are shown by their SMILES. Several values for one entry are separate records, joined by “and”; a condition that tells them apart may be missing. Equal entries are not always repeated. Records with an inconclusive call do not appear. Values without a mark were called inactive. Activity calls are given as the source filed them. Calls come from the whole dose curve; as a rule, active = well fitted cell-killing curve with a large enough effect; inconclusive = small, poorly fitted or top-dose-only effect, or effect the other way; inactive = flat fitted curve, though single readings scatter.
% is set by controls: 0 for no effect and ±100 for the full control effect; potency is the fitted concentration of half-maximal effect.

Take `CC(C)(C)NCC(O)c1cc(Cl)c(N)c(Cl)c1` (stereo not given): the Potency entry in the assay with CAOV3, in the assay on CASKI, in the assay on Es-2, in the assay on HeLa, in the assay on Hek293T and with JEG-3 was “inactive” in each case. Moreover, the Potency result with OV90, in the assay on PA-1, with SKOV3 and in the assay on Tov-21-G was “inactive” in each case.

Consider `O=P1(NCCCl)OCCCN1CCCl` (stereo not given), for which the Potency result in the assay with CAOV3, in the assay with CASKI, with Es-2, with HeLa, in the assay on Hek293T and in the assay on JEG-3 was “inactive” throughout. Also, the Potency result with OV90, in the assay on PA-1, in the assay with SKOV3 and with Tov-21-G was “inactive” in each case.

`C=C1CC[C@@]2(O)[C@H]3Cc4ccc(O)c5c4[C@@]2(CCN3CC2CC2)[C@H]1O5`: the Potency result in the assay on CAOV3, in the assay with CASKI, with Es-2, in the assay on HeLa, in the assay with Hek293T and in the assay with JEG-3 was “inactive” in each case. Besides, the Potency entry with OV90, with PA-1, with SKOV3 and with Tov-21-G was “inactive” each time.

Consider `NN=C(N)N`, for which the Potency entry in the assay with CAOV3, with CASKI, in the assay on Es-2, in the assay with HeLa, with Hek293T and in the assay on OV90 was “inactive” in each case. Moreover, the Potency entry in the assay on PA-1, in the assay with SKOV3 and in the assay with Tov-21-G was “inactive” in each case.

Turning to `C=CCN1CC[C@]23c4c5ccc(O)c4O[C@H]2C(=O)CC[C@@]3(O)[C@H]1C5`, the Potency result with CAOV3, in the assay on CASKI, in the assay with Es-2, with HeLa, in the assay on Hek293T and with OV90 was “inactive” throughout. Also, the Potency result in the assay with PA-1, with SKOV3 and with Tov-21-G was “inactive” throughout.

Turning to `COc1ccccc1N1CCNCC1`, the Potency result in the assay on CAOV3, in the assay with CASKI, with Es-2, in the assay with HeLa, with Hek293T and in the assay on OV90 was “inactive” each time. Moreover, the Potency result in the assay with PA-1, in the assay with SKOV3 and with Tov-21-G was “inactive” each time.

Regarding `O=C1CC[C@@]2(O)[C@H]3Cc4ccc(O)c5c4[C@@]2(CCN3CC2CC2)[C@H]1O5`, the Potency entry with CAOV3, with CASKI, with Es-2, in the assay on HeLa, in the assay on Hek293T and with OV90 was “inactive” each time. For the same compound, the Potency entry in the assay on PA-1, with SKOV3 and in the assay on Tov-21-G was “inactive” each time.

In the case of `Cc1cccc(C)c1NC1=NCCCS1`, the Potency entry with CAOV3, in the assay on CASKI, in the assay on Es-2, in the assay with HeLa, with Hek293T and in the assay with OV90 was “inactive” throughout. The Potency result in the assay on PA-1, with SKOV3 and in the assay with Tov-21-G was “inactive” each time.

With `NCC1(CC(=O)O)CCCCC1`, the Potency result in the assay on CAOV3, with CASKI, with Es-2, in the assay on HeLa, with Hek293T and with OV90 was “inactive” throughout. Further, the Potency result in the assay with PA-1, in the assay on SKOV3 and in the assay on Tov-21-G was “inactive” each time.

Turning to `C[C@]12C/C(=C/O)C(=O)C[C@@H]1CC[C@@H]1[C@@H]2CC[C@@]2(C)[C@H]1CC[C@]2(C)O`, the Potency result in the assay on CAOV3, with CASKI, in the assay on Es-2, in the assay with HeLa, in the assay with Hek293T and with OV90 was “inactive” throughout. In addition, the Potency result with PA-1, in the assay on SKOV3 and with Tov-21-G was “inactive” throughout.

In the case of `O=[N+]([O-])c1cc([As](=O)(O)O)ccc1O`, the Potency result with CAOV3, in the assay with CASKI, with Es-2, in the assay with HeLa, in the assay with Hek293T and with OV90 was “inactive” in each case. Moreover, the Potency entry with PA-1, in the assay on SKOV3 and with Tov-21-G was “inactive” in each case.

`CNCC(O)c1ccc(O)cc1` (stereo not given): the Potency result in the assay with CAOV3, with CASKI, with Es-2, in the assay on HeLa, in the assay on Hek293T and in the assay on OV90 was “inactive” throughout. Further, the Potency entry with PA-1, in the assay with SKOV3 and with Tov-21-G was “inactive” in each case.

For `NP(N)(=O)NC(=O)c1ccc(F)cc1`, the Potency entry with CAOV3, in the assay with CASKI, with Es-2, with HeLa, in the assay with Hek293T and in the assay with OV90 was “inactive” in each case. Further, the Potency result in the assay with PA-1, in the assay with SKOV3 and in the assay on Tov-21-G was “inactive” in each case.

In the case of `CC1OC(C)OC(C)O1` (stereo not given), the Potency entry with CAOV3, with CASKI, with Es-2, in the assay on HeLa, in the assay with Hek293T and in the assay on OV90 was “inactive” in each case. In addition, the Potency result with PA-1, with SKOV3 and with Tov-21-G was “inactive” each time.

For the compound `NCC(CC(=O)O)c1ccc(Cl)cc1` (stereo not given), the activity change, negative = cytotoxicity is 8.76% [at 0.462 µM] in the assay with CAOV3; 17.3% [at 0.462 µM] with CASKI; 4.42% [at 0.462 µM] with Es-2; 8.44% [at 0.462 µM] in the assay with HeLa; -3.58% [at 0.462 µM] in the assay on Hek293T; 19.2% [at 0.462 µM] with OV90. Besides, the activity change, negative = cytotoxicity was 5.78% [at 0.462 µM] in the assay with PA-1, 1.02% [at 0.462 µM] with SKOV3 and 5.93% [at 0.462 µM] in the assay on Tov-21-G.

With `C[C@H]1O[C@@H](O[C@H]2[C@@H](O)C[C@H](O[C@H]3[C@@H](O)C[C@H](O[C@H]4CC[C@@]5(C)[C@H](CC[C@@H]6[C@@H]5CC[C@]5(C)[C@@H](C7=CC(=O)OC7)CC[C@]65O)C4)O[C@@H]3C)O[C@@H]2C)C[C@H](O)[C@@H]1O`, the Potency with CAOV3 is 316 nM (active) and 282 nM (active); with CASKI, 398 nM (active) and 794 nM (active); in the assay with Es-2 it was 282 nM (active) and 100 nM (active); with HeLa, 282 nM (active) and 89.1 nM (active); with Hek293T, 282 nM (active) and 224 nM (active); with OV90, 708 nM (active). The Potency was 282 nM (active) and 126 nM (active) in the assay with PA-1; 251 nM (active) and 112 nM (active) with SKOV3; 112 nM (active) and 100 nM (active) in the assay on Tov-21-G.

`CCC(C(N)=O)N1CCCC1=O` (stereo not given): the Potency result with CAOV3, in the assay with CASKI, with Es-2, with HeLa, in the assay on Hek293T and in the assay with JEG-3 was “inactive” each time. Besides, the Potency entry in the assay on OV90, in the assay on PA-1 and in the assay on Tov-21-G was “inactive” in each case.

For `FC(F)(F)c1cccc(C2=CCN(CCc3ccc4ccccc4c3)CC2)c1`, the Potency entry in the assay on CAOV3, in the assay on CASKI, with Es-2, with HeLa, with Hek293T and with JEG-3 was “inactive” each time. For the same compound, the Potency entry in the assay with OV90, in the assay with PA-1 and with Tov-21-G was “inactive” in each case.
